Assay [1] can be described thus: Caspase-3/7 induction in CHO-K1 cells by small molecules, qHTS assay (AID 1346980). Further: nearly all actives have a fitted effect of over 15% in size. The method in brief:
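Wild-type CHO-K1 cells exposed to compounds for 17hr at 37 C, 5% CO2. Caspase-3/7 activity then measured by Caspase-Glo 3/7 luminescence after 30min at room temperature.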

Assay [2] can be described thus: Caspase-3/7 induction in HepG2 cells by small molecules, qHTS cell viability counter screen (AID 1346981). Further: series mostly up to about 92 µM; nearly all actives have a fitted effect of over 30% in size. In a few lines:
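Wild-type HepG2 cells (2,000/well) were allowed to settle for 5 hr at 37 C, 5% CO2, then dosed with compounds in DMSO by pin transfer. After 16 hr at 37 C, CellTiter-Fluor was added and fluorescence read 1 hr later.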

For assay [3], the target named is Nuclear receptor subfamily 1 group I member 2 (Homo sapiens) (UniProt O75469). As to the kind of experiment: Human pregnane X receptor (PXR) small molecule agonists, qHTS assay (AID 1346982). Further: nearly all actives have a fitted effect of over 35% in size. Further: potency means the concentration at half of the fitted maximal effect. In a few lines:
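PXR-Luc HepG2 cells (CYP3A4 promoter-driven luciferase) were seeded in medium with 5% charcoal-stripped FBS, left 5 hr at 37 C, then exposed to compounds in DMSO for 24 hr. Luminescence was read after ONE-Glo addition.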

Assay [4] addresses Acetylcholinesterase (Homo sapiens) (UniProt P22303). As to the kind of experiment: Acetylcholinesterase (AChE) small molecule antagonists: colormetric cell-based qHTS assay (AID 1347395; calls by dose curve; further: nearly all actives have a fitted effect of over 30% in size; further: potency means the concentration at half of the fitted maximal effect). The method in brief: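 In this cell-based qHTS, attached SH-SY5Y cells were treated with test chemicals for 30 min, after which acetylthiocholine hydrolysis was followed by DTNB colour development over 90 min at 37 C.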

The target is the same in assay [5]. As to the kind of experiment: Acetylcholinesterase (AChE) small molecule antagonists: enzyme-based qHTS assay (AID 1347397; calls by dose curve; further: nearly all actives have a fitted effect of over 55% in size). The conditions noted are these: Potency: AChE enzyme activity inhibition. In a few lines: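 Recombinant human AChE (50 mU/mL) preincubated with compound 30 min at room temperature; acetylthiocholine plus DTNB then added, and thiocholine formation read colorimetrically after 10 min at room temperature. DMSO served as vehicle control.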

For assay [6] the target is unchanged. In words: Acetylcholinesterase (AChE) small molecule antagonists: fluorescence cell-based qHTS assay (AID 1347398; calls by dose curve; further: nearly all actives have a fitted effect of over 50% in size). The following applies: Potency: AChE activity. In a few lines: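 SH-SY5Y cells (2000/well), attached overnight, incubated with compound 30 min at 37 C. Acetylthiocholine plus Thiolite Green then added for 40 min at room temperature. Thiocholine fluorescence (Ex/Em 490/520 nm) reports cellular AChE activity.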

Assay [7] has the same target. As to the kind of experiment: Acetylcholinesterase (AChE) small molecule antagonists: enzyme-based qHTS assay with human liver microsomes (AID 1347399; calls by dose curve; further: nearly all actives have a fitted effect of over 60% in size). The conditions noted are these: Potency: qHTS inhibition. The method in brief: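 Recombinant human AChE (50 mU/mL in the enzyme mix) and human liver microsomes (0.25 mg/mL final) were preincubated with compound and NADPH (0.25 mg/mL final) for 30 min at 37 C. Acetylthiocholine/DTNB was then added; thiocholine was read colorimetrically after 10 min at room temperature.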

Assay [8] deals with Cytochrome P450 2D6 (Homo sapiens) (UniProt P10635). In words: Cytochrome P450 Family 2 Subfamily D Member 6 (CYP2D6) small molecule antagonists: luciferase reporter qHTS assay (AID 1671196). Further: nearly all actives have a fitted effect of over 50% in size. Further: potency means the concentration at half of the fitted maximal effect. In a few lines:
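CYP2D6 enzyme–substrate mix was held with compound for 10 min at room temperature, then NADPH regeneration solution was added and the reaction ran 1 h at room temperature. Luciferin product was detected by luminescence after 20 min with detection reagent.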

For assay [9], the target named is Cytochrome P450 2C19 (Homo sapiens) (UniProt P33261). As to the kind of experiment: Cytochrome P450 Family 2 Subfamily C Member 19 (CYP2C19) small molecule antagonists: luciferase reporter qHTS assay (AID 1671197). Further: nearly all actives have a fitted effect of over 65% in size. Further: potency means the concentration at half of the fitted maximal effect. The method in brief: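 P450-Glo CYP2C19 screening system; proluciferin substrate; DMSO compound stocks; 10 min RT preincubation; NADPH regeneration, 1 h at 37C; luciferin detection reagent, 20 min RT; luminescence as RLU.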

The target of assay [10] is Cytochrome P450 2C9 (Homo sapiens) (UniProt P11712). As to the kind of experiment: Cytochrome P450 Family 2 Subfamily C Member 9 (CYP2C9) small molecule antagonists: luciferase reporter qHTS assay (AID 1671198). Further: nearly all actives have a fitted effect of over 50% in size. Further: potency means the concentration at half of the fitted maximal effect. In a few lines:
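P450-Glo proluciferin substrate with CYP2C9 enzyme; 10 min RT preincubation, then NADPH regeneration 1 h at 37C; luciferin detection reagent 20 min RT, luminescence in relative luminescence units.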

The target in assay [11] is Cytochrome P450 1A2 (Homo sapiens) (UniProt P05177). In words: Cytochrome P450 Family 1 Subfamily A Member 2 (CYP1A2) small molecule antagonists: luciferase reporter qHTS assay (AID 1671199). Further: nearly all actives have a fitted effect of over 50% in size. Further: potency means the concentration at half of the fitted maximal effect. In a few lines:
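Human CYP1A2 activity measured with a P450-Glo proluciferin substrate; compounds in DMSO preincubated 10 min at room temperature with enzyme-substrate mix, then NADPH regeneration system added for 1 h. Luciferin detection reagent, 20 min, luminescence read.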

Assay [12] concerns the target Voltage-gated inwardly rectifying potassium channel KCNH2 (Homo sapiens) (UniProt Q12809). In words: Human Ether-a-go-go-Related Gene (hERG) channel small molecule antagonists: fluorescence cell-based qHTS assay (AID 1671200). The method in brief: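 Cell line hERG-U2OS; dye FluxOR II, 1 h RT dark; Tl+ stimulus; ex 480/em 540 nm, read each second for 2 min.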
Assay [13] concerns the target Cytochrome P450 3A4 (Homo sapiens) (UniProt P08684). In words: Cytochrome P450 Family 3 Subfamily A Member 4 (CYP3A4) small molecule antagonists: luciferase reporter qHTS assay (AID 1671201). Further: nearly all actives have a fitted effect of over 50% in size. Further: potency means the concentration at half of the fitted maximal effect. In a few lines:
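Room-temperature assay throughout: 10 min compound–enzyme/substrate preincubation, 1 h reaction after NADPH regeneration solution, 20 min detection. Luciferin formed from proluciferin substrate is quantified by luminescence.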

Values joined by “and” are separate entries in the source; they are usually repeats but may differ in a detail not shown here. Equal values may be shown once. Records with an inconclusive call do not appear. Where a structure was tested more than once in an assay, its records may differ in their call. Active and inactive are the calls of the source. Unless noted, the call rests on the fitted dose curve; in most records, active means well fitted curve in the direction sought with a large enough effect in the repeat runs; inconclusive means weak or mixed curves; inactive means no such curve, though single readings can be large; an effect the other way counts as inactive or inconclusive.

Chain of Cytochrome P450 3A4 (Homo sapiens) (P08684 whole entry, looked up): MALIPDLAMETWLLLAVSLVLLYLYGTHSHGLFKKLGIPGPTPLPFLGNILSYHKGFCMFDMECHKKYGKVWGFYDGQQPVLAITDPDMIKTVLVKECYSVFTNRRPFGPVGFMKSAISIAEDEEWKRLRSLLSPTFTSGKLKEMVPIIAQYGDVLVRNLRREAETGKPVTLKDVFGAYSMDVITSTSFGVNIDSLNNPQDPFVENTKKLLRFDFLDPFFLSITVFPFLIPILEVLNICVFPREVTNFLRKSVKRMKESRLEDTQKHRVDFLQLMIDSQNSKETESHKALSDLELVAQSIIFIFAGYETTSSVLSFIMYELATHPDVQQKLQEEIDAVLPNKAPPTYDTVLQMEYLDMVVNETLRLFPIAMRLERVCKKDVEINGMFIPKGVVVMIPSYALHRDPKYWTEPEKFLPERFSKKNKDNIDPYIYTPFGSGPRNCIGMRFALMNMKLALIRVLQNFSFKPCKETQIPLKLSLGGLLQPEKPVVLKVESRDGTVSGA
Chain of Voltage-gated inwardly rectifying potassium channel KCNH2 (Homo sapiens) (Q12809 whole entry, looked up): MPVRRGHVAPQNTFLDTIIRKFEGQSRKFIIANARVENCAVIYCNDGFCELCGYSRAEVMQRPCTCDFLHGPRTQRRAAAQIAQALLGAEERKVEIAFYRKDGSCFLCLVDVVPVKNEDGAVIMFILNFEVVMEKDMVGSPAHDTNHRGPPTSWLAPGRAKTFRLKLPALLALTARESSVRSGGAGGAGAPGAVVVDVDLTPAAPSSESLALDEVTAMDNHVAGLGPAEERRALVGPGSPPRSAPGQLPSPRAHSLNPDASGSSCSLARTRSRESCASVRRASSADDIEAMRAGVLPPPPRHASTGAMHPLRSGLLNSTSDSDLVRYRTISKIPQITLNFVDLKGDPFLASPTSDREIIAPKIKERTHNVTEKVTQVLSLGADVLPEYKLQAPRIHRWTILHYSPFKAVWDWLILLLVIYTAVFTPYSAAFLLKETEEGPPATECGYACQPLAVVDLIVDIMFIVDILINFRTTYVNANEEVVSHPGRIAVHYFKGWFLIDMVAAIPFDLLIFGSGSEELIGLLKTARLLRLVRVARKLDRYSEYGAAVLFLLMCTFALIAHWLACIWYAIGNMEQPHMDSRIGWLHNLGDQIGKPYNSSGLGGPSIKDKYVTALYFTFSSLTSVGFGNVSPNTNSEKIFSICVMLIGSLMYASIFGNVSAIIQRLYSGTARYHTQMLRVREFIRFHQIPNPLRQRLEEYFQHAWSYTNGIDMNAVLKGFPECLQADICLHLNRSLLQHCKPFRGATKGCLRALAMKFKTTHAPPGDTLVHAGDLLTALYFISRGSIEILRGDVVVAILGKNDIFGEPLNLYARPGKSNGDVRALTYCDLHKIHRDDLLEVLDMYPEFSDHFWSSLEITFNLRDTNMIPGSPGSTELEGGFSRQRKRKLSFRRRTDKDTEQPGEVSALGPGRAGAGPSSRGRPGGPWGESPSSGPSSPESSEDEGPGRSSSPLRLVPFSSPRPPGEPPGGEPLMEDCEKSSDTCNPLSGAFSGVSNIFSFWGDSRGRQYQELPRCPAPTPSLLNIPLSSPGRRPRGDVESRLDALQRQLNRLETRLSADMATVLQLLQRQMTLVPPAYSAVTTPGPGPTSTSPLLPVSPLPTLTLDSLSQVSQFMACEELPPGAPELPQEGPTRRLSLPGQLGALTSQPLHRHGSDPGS
Chain of Nuclear receptor subfamily 1 group I member 2 (Homo sapiens) (O75469 whole entry, looked up): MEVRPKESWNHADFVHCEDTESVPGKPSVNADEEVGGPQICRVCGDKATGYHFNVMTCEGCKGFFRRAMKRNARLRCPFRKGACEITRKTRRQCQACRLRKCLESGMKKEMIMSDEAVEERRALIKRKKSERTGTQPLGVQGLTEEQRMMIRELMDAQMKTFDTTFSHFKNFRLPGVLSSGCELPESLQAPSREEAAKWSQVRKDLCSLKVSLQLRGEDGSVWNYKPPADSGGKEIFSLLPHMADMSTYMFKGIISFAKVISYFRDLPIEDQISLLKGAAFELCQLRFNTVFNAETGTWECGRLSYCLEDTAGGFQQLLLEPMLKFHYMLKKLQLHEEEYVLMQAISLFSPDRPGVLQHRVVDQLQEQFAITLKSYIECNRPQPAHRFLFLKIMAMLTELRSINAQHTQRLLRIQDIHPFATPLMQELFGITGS
Chain of Acetylcholinesterase (Homo sapiens) (P22303 whole entry, looked up): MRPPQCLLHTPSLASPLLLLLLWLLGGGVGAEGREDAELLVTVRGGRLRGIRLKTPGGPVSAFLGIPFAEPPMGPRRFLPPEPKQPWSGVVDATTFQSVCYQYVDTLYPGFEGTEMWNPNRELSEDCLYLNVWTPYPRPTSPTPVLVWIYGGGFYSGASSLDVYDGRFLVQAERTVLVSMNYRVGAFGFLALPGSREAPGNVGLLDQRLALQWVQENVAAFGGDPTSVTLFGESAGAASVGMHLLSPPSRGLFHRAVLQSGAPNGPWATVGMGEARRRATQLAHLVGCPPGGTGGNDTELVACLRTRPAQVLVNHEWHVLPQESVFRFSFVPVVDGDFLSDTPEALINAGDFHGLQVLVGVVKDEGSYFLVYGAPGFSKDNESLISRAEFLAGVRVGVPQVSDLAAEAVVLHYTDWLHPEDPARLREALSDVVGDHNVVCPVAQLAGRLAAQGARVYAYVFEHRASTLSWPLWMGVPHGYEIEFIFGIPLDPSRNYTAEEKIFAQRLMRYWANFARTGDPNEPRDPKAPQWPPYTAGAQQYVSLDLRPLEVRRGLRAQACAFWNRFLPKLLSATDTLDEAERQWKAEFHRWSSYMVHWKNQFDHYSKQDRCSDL
Chain of Cytochrome P450 2D6 (Homo sapiens) (P10635 whole entry, looked up): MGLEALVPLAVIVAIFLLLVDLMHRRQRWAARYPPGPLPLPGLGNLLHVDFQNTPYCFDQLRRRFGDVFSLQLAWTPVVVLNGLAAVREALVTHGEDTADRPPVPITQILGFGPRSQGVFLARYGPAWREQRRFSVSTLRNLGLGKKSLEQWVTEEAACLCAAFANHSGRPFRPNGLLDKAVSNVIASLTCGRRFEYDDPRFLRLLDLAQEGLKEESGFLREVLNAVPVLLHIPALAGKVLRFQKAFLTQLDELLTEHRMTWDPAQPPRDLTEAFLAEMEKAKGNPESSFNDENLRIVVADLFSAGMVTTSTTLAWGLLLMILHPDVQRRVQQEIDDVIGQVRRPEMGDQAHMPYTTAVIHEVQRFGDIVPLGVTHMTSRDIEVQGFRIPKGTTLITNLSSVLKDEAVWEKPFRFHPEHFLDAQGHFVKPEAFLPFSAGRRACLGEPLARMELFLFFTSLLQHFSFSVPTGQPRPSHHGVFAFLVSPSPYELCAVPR
Chain of Cytochrome P450 2C9 (Homo sapiens) (P11712 whole entry, looked up): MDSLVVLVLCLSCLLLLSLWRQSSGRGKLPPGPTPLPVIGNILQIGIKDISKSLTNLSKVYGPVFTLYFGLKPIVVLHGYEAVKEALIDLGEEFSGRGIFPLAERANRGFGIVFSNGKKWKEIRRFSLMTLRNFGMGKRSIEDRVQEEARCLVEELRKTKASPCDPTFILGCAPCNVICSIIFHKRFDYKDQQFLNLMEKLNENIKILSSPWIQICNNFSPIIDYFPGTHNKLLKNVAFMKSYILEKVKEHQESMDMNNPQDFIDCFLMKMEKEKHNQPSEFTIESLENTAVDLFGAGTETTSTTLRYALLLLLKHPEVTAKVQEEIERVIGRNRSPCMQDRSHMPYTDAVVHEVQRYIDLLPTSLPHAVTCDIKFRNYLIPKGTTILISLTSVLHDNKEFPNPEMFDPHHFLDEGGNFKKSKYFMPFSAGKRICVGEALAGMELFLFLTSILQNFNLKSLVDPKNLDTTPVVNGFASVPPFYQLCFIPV
Chain of Cytochrome P450 2C19 (Homo sapiens) (P33261 whole entry, looked up): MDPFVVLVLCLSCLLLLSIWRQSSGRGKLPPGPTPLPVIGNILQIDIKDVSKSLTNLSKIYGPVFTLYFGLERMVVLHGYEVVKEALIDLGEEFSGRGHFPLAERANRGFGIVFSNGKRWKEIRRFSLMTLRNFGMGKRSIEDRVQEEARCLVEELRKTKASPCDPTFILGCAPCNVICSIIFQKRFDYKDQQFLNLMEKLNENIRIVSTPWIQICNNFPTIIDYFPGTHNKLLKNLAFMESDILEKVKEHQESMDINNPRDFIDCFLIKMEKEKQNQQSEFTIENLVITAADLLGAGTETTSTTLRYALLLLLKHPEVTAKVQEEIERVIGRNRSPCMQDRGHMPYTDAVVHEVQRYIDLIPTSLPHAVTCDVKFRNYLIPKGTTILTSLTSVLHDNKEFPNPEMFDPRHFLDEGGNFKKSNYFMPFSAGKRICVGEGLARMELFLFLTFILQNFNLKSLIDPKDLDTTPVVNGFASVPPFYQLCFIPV
Chain of Cytochrome P450 1A2 (Homo sapiens) (P05177 whole entry, looked up): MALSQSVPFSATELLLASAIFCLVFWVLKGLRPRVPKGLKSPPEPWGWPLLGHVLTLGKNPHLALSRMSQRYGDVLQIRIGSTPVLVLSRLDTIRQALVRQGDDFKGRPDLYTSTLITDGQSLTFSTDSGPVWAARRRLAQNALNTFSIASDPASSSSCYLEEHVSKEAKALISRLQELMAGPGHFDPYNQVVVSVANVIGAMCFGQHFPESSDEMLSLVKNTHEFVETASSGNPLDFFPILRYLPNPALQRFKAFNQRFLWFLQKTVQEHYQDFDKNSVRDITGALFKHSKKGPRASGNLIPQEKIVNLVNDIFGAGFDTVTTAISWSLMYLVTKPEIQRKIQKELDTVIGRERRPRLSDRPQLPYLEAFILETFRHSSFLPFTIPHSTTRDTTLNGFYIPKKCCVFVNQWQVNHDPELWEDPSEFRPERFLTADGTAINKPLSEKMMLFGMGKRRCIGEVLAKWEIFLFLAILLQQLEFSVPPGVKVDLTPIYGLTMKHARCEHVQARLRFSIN

On to `CC(C)NC(=O)N1CC(=O)N(c2cc(Cl)cc(Cl)c2)C1=O`, for which the call in assay [1] was inactive. The Potency result in [2], in [4], in assay [5], in assay [6], in [7] and in assay [8] was “inactive” in each case. The Potency entry in assay [12] and in [13] was “inactive” each time. In addition, the Potency in [3] was 24.3 µM (active) and 54.5 µM (active); in [9], 7.96 µM (active) and 8.94 µM (active); in assay [10] it was 1.26 µM (active); in assay [11], 12.6 µM (active).
With `Cc1cccc([N+](=O)[O-])c1`, the molecule was called inactive in [1]. Further, the Potency entry in assay [2], in assay [3], in assay [4], in assay [5], in [6] and in assay [7] was “inactive” in each case. Further, the Potency entry in assay [8], in [9], in [10], in [11], in [12] and in [13] was “inactive” each time.
In the case of `OCCN(CCO)CCO`, the outcome in [1] was inactive. Also, the Potency result in [2], in assay [3], in assay [4], in assay [5], in assay [6] and in assay [7] was “inactive” each time. The Potency result in [8], in [9], in assay [10], in [12] and in assay [13] was “inactive” throughout.
`COC(=O)c1ccccc1C(=O)OC`: the call in assay [1] was inactive. Further, the Potency result in [2], in assay [3], in [4], in assay [5], in assay [6] and in assay [7] was “inactive” throughout. Besides, the Potency result in [8], in [10], in assay [12] and in assay [13] was “inactive” in each case. Further, the Potency is 71.4 µM (active) in assay [9]; 31.9 µM (active) and 25.2 µM (active) in assay [11].
Turning to `c1ccc2c(c1)Oc1ccccc1O2`, in [1], the molecule was called inactive. Further, the Potency entry in assay [2], in assay [3], in [4], in assay [5], in [6] and in [7] was “inactive” throughout. The Potency entry in [8], in assay [9], in [10], in assay [12] and in assay [13] was “inactive” throughout.
`CC(C)N1C(=O)c2ccccc2NS1(=O)=O`: in [1], the molecule was classed as inactive. Further, the Potency result in assay [2], in [3], in assay [4], in assay [5], in assay [6] and in [7] was “inactive” each time. For the same molecule, the Potency entry in assay [8], in [11], in assay [12] and in assay [13] was “inactive” in each case. Further, in assay [10], the Potency was 20 µM (active) and 17.8 µM (active).
With `NCCc1ccc(O)cc1`, in [1], the call was inactive. For the same molecule, the Potency entry in assay [2], in assay [3], in [5], in assay [6], in assay [7] and in [12] was “inactive” each time. Also, the Potency in assay [4] was 62.8 µM (active) and inactive; in assay [8], 25 µM (active) and 7.76 µM (active); in assay [9], 49.9 µM (active) and inactive; in [11] it was 39.6 µM (active) and inactive.
In the case of `Cc1ccc(N)cc1Cl`, the molecule was classed as inactive in assay [1]. In addition, the Potency result in assay [2], in assay [3], in assay [4], in assay [5], in assay [6] and in assay [7] was “inactive” in each case. Further, in [12], the Potency result was “inactive”. Moreover, the Potency was 7.18 µM (active) and 11.2 µM (active) in [9]; 32.1 µM (active) and 35.6 µM (active) in [10]; 1.28 µM (active) and 1.59 µM (active) in assay [11].
`CCCC1COC(Cn2cncn2)(c2ccc(Cl)cc2Cl)O1` (stereo unspecified): the outcome in assay [1] was inactive. The Potency in assay [3] was 31.2 µM (active) and 9.69 µM (active); in [8], 32.3 µM (active) and 35.6 µM (active); in assay [9], 456 nM (active) and 356 nM (active); in assay [10] it was 2.04 µM (active) and 2.24 µM (active); in [11], 20.4 µM (active) and 31.7 µM (active); in assay [13] it was 51.2 nM (active) and 56.4 nM (active). The Potency entry in [4], in assay [5], in assay [6], in assay [7] and in assay [12] was “inactive” throughout.
In the case of `Cn1cc(-c2ccccc2)c(=O)c(-c2cccc(C(F)(F)F)c2)c1`, the result in assay [1] was inactive. The Potency is 29.9 µM (active) and 17.2 µM (active) in assay [3]; 1.95 µM (active) and 2.83 µM (active) in assay [9]; 34.7 µM (active) and 31.7 µM (active) in [10]; 19.5 µM (active) and 17.8 µM (active) in [11]; 12.3 µM (active) and 12.6 µM (active) in assay [13]. Moreover, the Potency entry in assay [4], in assay [5], in assay [6], in assay [7] and in assay [12] was “inactive” throughout.
On to `CON(C)C(=O)Nc1ccc(Cl)c(Cl)c1`, for which the molecule was classed as inactive in [1]. In addition, the Potency result in assay [2], in [4], in [5], in [6], in [7] and in [8] was “inactive” each time. The Potency entry in [12] and in assay [13] was “inactive” in each case. For the same molecule, the Potency is 61.4 µM (active) and 54.5 µM (active) in assay [3]; 16 µM (active) and 39.9 µM (active) in assay [9]; 40.1 µM (active) and 39.9 µM (active) in assay [10]; 1.42 µM (active) and 3.17 µM (active) in assay [11].
As for `CN(C)CCO`, the outcome in [1] was inactive. Also, the Potency entry in assay [2], in [3], in assay [4], in assay [5], in assay [6] and in [7] was “inactive” in each case. The Potency entry in assay [8], in assay [9], in [10], in assay [11], in assay [12] and in assay [13] was “inactive” throughout.
